# Compound activity (PubChem)
# KCNQ2 enhance: potentiators of rat KCNQ2 potassium channel; CHO-K1 KCNQ2, FluxOR thallium flux fluorescence; hits give high values; B-score at 10 µM; 310,000 tested, 0.54% active; AID 2239, 2010;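 active = fluorescence ratio B-score at least 3 SD of library B-scores, with initial fluorescence B-score within 3 of them, cut at about 5.3 in these data; same plate scores as AID 2156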;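 also: B-score of peak minus minimum over baseline fluorescence ratio after K+ and Tl+ stimulus; positive B-score means potentiation of KCNQ2 with more thallium influx and brighter signal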
# Target sequence (O88943 whole entry, looked up): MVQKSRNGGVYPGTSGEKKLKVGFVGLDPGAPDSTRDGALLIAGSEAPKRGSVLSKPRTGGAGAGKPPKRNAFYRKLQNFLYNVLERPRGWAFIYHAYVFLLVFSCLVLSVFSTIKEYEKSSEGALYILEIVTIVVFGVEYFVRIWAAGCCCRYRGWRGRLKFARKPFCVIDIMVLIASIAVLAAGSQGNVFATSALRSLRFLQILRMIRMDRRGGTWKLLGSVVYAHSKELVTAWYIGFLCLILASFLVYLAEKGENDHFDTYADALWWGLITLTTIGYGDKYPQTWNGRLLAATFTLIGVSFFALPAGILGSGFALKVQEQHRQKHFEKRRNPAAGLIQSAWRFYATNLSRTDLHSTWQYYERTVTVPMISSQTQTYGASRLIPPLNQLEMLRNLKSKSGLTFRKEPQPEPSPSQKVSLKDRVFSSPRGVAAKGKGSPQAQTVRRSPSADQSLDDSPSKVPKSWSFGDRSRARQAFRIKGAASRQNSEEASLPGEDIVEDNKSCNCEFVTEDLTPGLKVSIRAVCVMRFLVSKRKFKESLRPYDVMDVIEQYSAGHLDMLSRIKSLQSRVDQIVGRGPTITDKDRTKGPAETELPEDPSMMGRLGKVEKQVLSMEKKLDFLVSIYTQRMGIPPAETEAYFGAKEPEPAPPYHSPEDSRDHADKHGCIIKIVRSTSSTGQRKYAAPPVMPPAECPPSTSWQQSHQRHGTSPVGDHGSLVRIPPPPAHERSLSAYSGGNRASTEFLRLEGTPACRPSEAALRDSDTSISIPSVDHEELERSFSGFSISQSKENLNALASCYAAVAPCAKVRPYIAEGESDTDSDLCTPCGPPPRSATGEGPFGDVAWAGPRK
# KCNQ2 block: rat KCNQ2 potassium channel inhibitors, primary screen, cell-based, CHO-K1, FluxOR thallium flux, B-score; B-score at 10 µM; 20 min; hits give low values; 310,000 tested, 1.1% active; Potassium voltage-gated channel subfamily KQT member 2 (Rattus norvegicus), O88943;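 active = fluorescence ratio B-score at most minus 3 library SDs, with starting brightness B-score within 2 library SDs, cut at about -5.5 in these data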
# KCNQ2 inh conf: rat KCNQ2 potassium channel inhibitors, confirmation, cell-based, thallium flux; activity change, negative = inhibition, % at 10 µM; AID 493025, 2011; KCNQ2-expressing cells, inhibition; hits give low values; 1,000 tested, 57% active; shares compounds with KCNQ2 block;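 also: 0% = vehicle wells and values are ratio percent relative to vehicle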
# KCNQ1 spec: human KCNQ1 channel inhibition, counter-screen for KCNQ2 inhibitor project, cell-based, FluxOR thallium flux; 1,000 tested, 15% active; KCNQ1-expressing cells, FluxOR thallium flux fluorescence; hits give low values; shares compounds with KCNQ2 block; AID 493026, 2011; activity change, negative = inhibition, % at 10 µM;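 active = activity change at least 3 SD of negative controls below their mean in both duplicate wells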;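 also: CHO cells stably transfected with KCNQ1 and depolarized by potassium stimulus; peak minus minimum fluorescence over baseline after thallium addition; 0% = vehicle negative control and -100% = blank without thallium stimulus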
# CHO Tl ctr: thallium flux change in parental CHO cells, counter-screen for KCNQ2 inhibitor project; shares compounds with KCNQ2 block; 1,000 tested, 14% active; activity change, % at 10 µM; hits give low values;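 also: 0% = vehicle negative controls with stimulus buffer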
# KCNQ2 patch conf: rat KCNQ2 channel inhibitors, confirmation, cell-based, automated patch clamp, single concentration. shares compounds with KCNQ2 block. KCNQ2-expressing cells, automated patch clamp current. calls only at 10 µM. 550 tested, 49% active. AID 588531, 2011
# * marks the source's active call; other numbers are inactive results; i = inactive; . = no result given; + = active, no number. Shown are actives, neighbours in structure and some others; about 1.6% of the full set was active somewhere. Unless noted, no rule for the calls is given here.
SMILES,KCNQ2 enhance,KCNQ2 block,KCNQ2 inh conf,KCNQ1 spec,CHO Tl ctr,others
Cc1ccccc1NC(=O)COC(=O)/C=C/c1cccc(C(F)(F)F)c1,0.88,i,.,.,.,
O=C(C1=NN[C@@H]2C(=O)N(c3cccc(C(F)(F)F)c3)C(=O)[C@H]12)c1cnccn1,0.42,i,.,.,.,
COc1ccc(N(CC(=O)NC2CC2)S(=O)(=O)c2ccccc2)cc1,.,i,.,.,.,
CCOC(=O)c1c(C)nc2c(c1-c1ccccc1)C(=O)c1ccccc1-2,-12.1,-12.1*,-29.5%*,i,i,KCNQ2 patch conf=+
CC1CCN(C(=O)COC(=O)c2ccc(=O)n(Cc3ccccc3)n2)CC1,1.26,i,.,.,.,
Cc1cccc(-n2nnnc2SCc2csc(-c3ccccc3)n2)c1,-7.15,-7.15*,-32.0%*,i,i,KCNQ2 patch conf=+
CC(C)Oc1ccc(C(CCNCc2ccc(O)cc2)c2ccccc2)cc1 (stereo not given),.,i,.,.,.,
COc1ccc(CN2CCNC(=O)C2CC(=O)N2CCCCO2)cc1OC (stereo not given),1.92,i,.,.,.,
O=C(/C=C/Nc1ccc(Nc2ccccc2)cc1)c1cccs1,-7.29,-7.29*,i,i,i,
CCOC(=O)CC1CCCCN1C(=O)CCCn1nnnc1CN1CCC(C)CC1 (stereo not given),0.06,i,.,.,.,
CCN1C(=O)/C(=C/N(C(C)=O)c2ccccc2)N(c2ccccc2)C1=S,-9.58,-9.58*,i,i,i,
CC(C)n1c(NCc2nc3ccccc3n2C)nc2ccccc21,.,i,.,.,.,
COc1ccccc1CNC(=O)CSC1=NCCS1,-6.79,-6.79*,i,i,i,
CCOc1ccc(C2=NNC(c3cccs3)=Nc3ccc(OC)cc32)cc1,-5.62,-5.62*,.,.,.,
COc1ccc(OC)c(C(=O)NC(CC(N)=O)c2ccc(NCC3CC3)c([N+](=O)[O-])c2)c1 (stereo not given),.,i,.,.,.,
COc1ccc(C(=O)NNC(=O)c2snnc2C)cc1,0.61,i,.,.,.,
C=CCn1c(NCc2cc(C)ccc2O)nc2ccccc21,-7.14,-7.14*,-16.5%*,i,i,KCNQ2 patch conf=+
O=C(Nc1ccc(-n2cnnn2)cc1)C1CCC1,.,i,.,.,.,
CCNC(=S)Nc1cccc(F)c1C,0.65,i,.,.,.,
O=C(NNC(=O)c1ccccc1OCc1ccccc1Cl)c1csc(N2CCOCC2)n1,0.14,i,.,.,.,
CCN(CC)S(=O)(=O)c1ccc2c(c1)N(CC(=O)NCCc1ccc(S(N)(=O)=O)cc1)C(=O)CO2,.,i,.,.,.,
CC(C)[C@H](NC(=O)c1ccccc1)C(=O)OCC(=O)N1CCCc2ccccc21,.,i,.,.,.,
O=C(c1cccc(-c2nnc(-c3ccccc3)o2)c1)N1CCCCC1,0.13,i,.,.,.,
CC(C)Oc1cccc(C(=O)Nc2ccccc2N2CCOCC2)c1,.,i,.,.,.,
CC(=O)NC(CC(=O)NCCN1C(=O)S/C(=C\c2ccccc2)C1=O)c1ccccc1 (stereo not given),0.05,i,.,.,.,
SMILES,KCNQ2 enhance,KCNQ2 block,KCNQ2 inh conf,KCNQ1 spec,CHO Tl ctr,others
c1ccc(C(c2ccccc2)N2CCN(Cc3nnnn3C3CCCC3)CC2)cc1,.,i,.,.,.,
CCOC(=O)N1C(=O)[C@](CC)(c2ccccc2)N1C(=O)OCC,0.2,i,.,.,.,
COc1ccc(Cl)cc1C(=O)Nc1nc(C)cc(C)n1,.,i,.,.,.,
COc1ccccc1CNC(=O)COC(=O)C1CCN(c2ccc(C(F)(F)F)cn2)CC1,-6.8,-6.8*,i,i,i,
COc1ccc(Cl)cc1NC(=S)NCCc1ccc(F)cc1,-8.68,-8.68*,-36.5%*,-34.0%*,-30.5%*,KCNQ2 patch conf=+
Cc1ccccc1CNC(=O)c1ccccc1N(C)S(=O)(=O)c1ccccc1,-6.67,-6.67*,-40.0%*,-35.5%*,-28.0%*,KCNQ2 patch conf=+
O=C(Cn1ncc2c([nH]c3ccccc32)c1=O)NCC1CCN(Cc2ccccc2F)CC1,0.86,i,.,.,.,
CC(C)c1csc(CN2CCC(N3CCC(C(=O)N4CCOCC4)CC3)CC2)n1,.,i,.,.,.,
Cc1cccc(-c2cc(C(=O)N3CCCc4ccccc43)c3ccccc3n2)c1,-6.83,-6.83*,-40.5%*,-42.0%*,-34.0%*,KCNQ2 patch conf=i
COc1ccc(NC(=O)c2ccc(C)cc2)cc1,.,i,.,.,.,
C/C(=C/C(=O)Nc1cccc(F)c1)N1CCCC1,0.01,i,.,.,.,
Cc1ccc(C(=O)N2CCN(c3ccc(F)cc3)CC2)cc1S(=O)(=O)N1CCCCC1,.,i,.,.,.,
COCc1ccc(C(=O)NC2CCSc3ccccc32)cc1 (stereo not given),0.1,i,.,.,.,
O=C(COc1ccc(Cl)cc1Cl)N(c1ccccn1)C1CCCCC1,-6.92,-6.92*,-35.0%*,i,i,KCNQ2 patch conf=+
COc1nc(N)nc2nc[nH]c12,0.5,i,.,.,.,
O=C(COC(=O)CCSc1ccc(Cl)cc1)NCc1ccco1,-8.05,-8.05*,i,i,i,
O=C(CSC1=NCCS1)Nc1cccc(F)c1,.,i,.,.,.,
COc1ccc(Cl)cc1C(=O)NNC(=S)NC(=O)c1ccc(F)c(F)c1,0.02,i,.,.,.,
O=C(CN1C(=O)NC2(CCOc3ccccc32)C1=O)c1ccc(F)cc1 (stereo not given),.,i,.,.,.,
CCCOC(=O)CSC1=C(C#N)C(c2ccccc2OCC)C(C#N)C(=O)N1 (stereo not given),1.85,i,.,.,.,
CC(C)[C@H](NC(=O)N1CCn2c1nc1ccccc12)C(=O)NCc1ccccc1Cl,-8.07,-8.07*,-33.5%*,-31.5%*,-23.5%*,KCNQ2 patch conf=+
COc1ccc(/C=C2/SC(=S)N(NS(=O)(=O)c3ccc(C)cc3)C2=O)cc1,5.12,i,.,.,.,
Cc1ccc(CNS(=O)(=O)c2ccc(C(C)(C)C)cc2)n1C,-7.14,-7.14*,.,i,i,KCNQ2 patch conf=+
COc1ccccc1N=NC1=C(O)CC(C)(C)CC1=O,.,i,.,.,.,
O=C(CSc1nncn1-c1ccccc1)NC1CCCC1,0.03,i,.,.,.,
SMILES,KCNQ2 enhance,KCNQ2 block,KCNQ2 inh conf,KCNQ1 spec,CHO Tl ctr,others
CCCS(=O)(=O)N1CCCC(C(=O)Nc2ccc3c(c2)CCC3)C1 (stereo not given),0.34,i,.,.,.,
O=C(c1cnn2c(-c3ccccc3)cc(-c3ccccc3)nc12)N1CCN(Cc2ccccc2)CC1,-8.93,-8.93*,-28.0%*,i,i,KCNQ2 patch conf=i
CC1=NN(c2ccc(C)cc2)C(=O)/C1=C\C=C\c1ccccc1,.,i,.,.,.,
CC1(C)Cc2c(C#N)c(NC3CCCCC3)nc(-c3ccco3)c2CO1,-12.9,-12.9*,i,i,i,
CCOC(=O)c1c(NC(=O)/C=C\C(=O)O)sc(C)c1-c1ccccc1,0.68,i,.,.,.,
C(=N\Nc1nc(N2CCCCC2)nc(N2CCCCC2)n1)/c1c[nH]c2ccccc12,-9.31,-9.31*,-36.5%*,i,i,KCNQ2 patch conf=+
Cc1ccc(NC(=O)c2ccccc2N(C)S(=O)(=O)c2ccccc2)c(C)c1,-8.42,-8.42*,-34.0%*,i,i,KCNQ2 patch conf=+
